Calls of active or inactive are those of the source. Entries that show only a call come without a potency. The call rests on the fitted dose curve.

Chain of Gonadotropin-releasing hormone receptor (Homo sapiens) (P30968 whole entry, looked up): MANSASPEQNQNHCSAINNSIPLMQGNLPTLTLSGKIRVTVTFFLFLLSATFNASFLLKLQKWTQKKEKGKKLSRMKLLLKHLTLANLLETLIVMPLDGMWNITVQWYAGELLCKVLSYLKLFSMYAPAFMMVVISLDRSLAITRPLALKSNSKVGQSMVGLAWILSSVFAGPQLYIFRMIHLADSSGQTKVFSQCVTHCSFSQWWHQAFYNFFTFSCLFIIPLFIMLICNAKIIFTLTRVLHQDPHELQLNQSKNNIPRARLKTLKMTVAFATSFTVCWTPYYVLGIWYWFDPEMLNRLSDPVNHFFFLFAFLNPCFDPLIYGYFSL

This experiment addresses Gonadotropin-releasing hormone receptor (Homo sapiens) (UniProt P30968). Nature of the experiment: Human gonadotropin-releasing hormone receptor (GnRHR) small molecule agonists, calcium flux assay in GnRHR-HEK293 cells (AID 1920063). Further: nearly all actives have a fitted effect of over 35% in size. To be noted: calcium flux fluorescence, agonist mode; series mostly up to 57.6 µM. A digest of the protocol: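 HEK293 cells stably expressing human GnRHR were plated 18 h at 37 °C, loaded with calcium dye 1 h at 37 °C, then given compound in agonist mode; fluorescence (Ex/Em 480/540) read kinetically for 3 min at 1 s intervals.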
Background: A change in cytosolic calcium serves as a functional read-out for many receptors and channels.
In the case of `CCCCCCCCCCCC[N+](C)(C)C`, the Potency entry is “inactive”.
The same measure for `O=C1CCCCCCCCCCC1`: “inactive”.
The value for `CC(=O)[C@H]1CC[C@H]2[C@@H]3CC=C4C[C@@H](O)CC[C@]4(C)[C@H]3CC[C@]12C` was “inactive”; that for `O=C1O[C@H](CO)[C@@H](O)[C@H](O)[C@H]1O` was “inactive”.
The value for `Brc1nc2ccccc2s1` was “inactive”.
Consider `Oc1ccc2ccccc2c1N=Nc1ccccc1`, for which the Potency result was “inactive”.
The value for `Nc1cc([N+](=O)[O-])ccc1C(=O)O` was “inactive”; that for `CCCCCCCCCCCCCC[N+](C)(C)Cc1ccccc1` was “inactive”; that for `CCCCCCCCOc1ccc(C(=O)c2ccccc2)c(O)c1` was “inactive”.
The value for `Clc1ccc(Cl)c(Cl)c1Cl` was “inactive”.
The same measure for `COc1ccc(C(Cl)=C(c2ccc(OC)cc2)c2ccc(OC)cc2)cc1`: “inactive”; for `CCCCC1(COC(=O)CCC(=O)O)C(=O)N(c2ccccc2)N(c2ccccc2)C1=O`: “inactive”; for `CN(C)CCCN`: “inactive”.
In the case of `C=C(C)C(=O)O[C@H]1C[C@@H]2CC[C@@]1(C)C2(C)C`, the Potency result was “inactive”.
The value for `C=CCOC(=O)c1ccccc1C(=O)OCC=C` was “inactive”.
The value for `CC(=O)c1ccc(S(=O)(=O)NC(=O)NC2CCCCC2)cc1` was “inactive”; that for `CCC(O)OC(O)CC` (stereo not given) was “inactive”.
The value for `COCCOC(=O)c1ccccc1C(=O)OCCOC` was “inactive”.
On to `CC(C)CC(=O)CC(C)CC(C)C` (stereo not given), for which the Potency result was “inactive”.
The same measure for `O=c1n(CC2CO2)c(=O)n(CC2CO2)c(=O)n1CC1CO1` (stereo not given): “inactive”; for `O=C(/C=C/C=C/c1ccc2c(c1)OCO2)N1CCCCC1`: “inactive”; for `Cc1cc(Cc2ccc(N)c(C)c2)ccc1N`: “inactive”.
Turning to `CCC[C@H](N[C@@H](C)C(=O)N1[C@H](C(=O)O)C[C@@H]2CCCC[C@@H]21)C(=O)OCC`, the Potency result is “inactive”.
The value for `c1ccc2c(c1)Cc1ccccc1-2` was “inactive”; that for `CCCOC(=O)NCCCN(C)C` was “inactive”.
The value for `CCCCOC(=O)CC(CC(=O)OCCCC)(OC(C)=O)C(=O)OCCCC` was “inactive”; that for `C=CC[N+](C)(C)CC=C` was “inactive”.
The value for `CC(O)COCC(C)O` (stereo not given) was “inactive”.
With `CCCCC/C=C\C/C=C\CCCCCCCC(=O)OC`, the Potency result was “inactive”.
The same measure for `Nc1ncnc2nc[nH]c12`: “inactive”.
Take `Cc1ccc(N)c(S(=O)(=O)O)c1`: the Potency entry is “inactive”.
The same measure for `NCCOCCO`: “inactive”.
Turning to `CC(=O)Oc1ccc(C)cc1`, the Potency result was “inactive”.
The value for `O=S1(=O)CCCO1` was “inactive”; that for `C=C(C)C(=O)OCC(CC)(COC(=O)C(=C)C)COC(=O)C(=C)C` was “inactive”; that for `O=[N+]([O-])c1cccc(Cl)c1` was “inactive”.
The value for `CCOCC(=O)O` was “inactive”; that for `C=CCc1ccc(OC)c(OC)c1` was “inactive”; that for `Clc1ccccn1` was “inactive”.
The value for `Cc1cccc([N+](=O)[O-])c1C` was “inactive”.

The record behind these values is PubChem BioAssay (Tox21).
